Experimental data as given in PubChem BioAssay AID504332 (National Center for Advancing Translational Sciences (NCATS), 2011).
About 31,000 (8.9%) of roughly 350,000 compounds were called active. Roughly 15% stayed inconclusive and do not appear here. Shown is part of a subset that was picked to be rich in actives. Where a call stands in place of a potency, no number is given. A number with no mark means an inactive call. The call rests on the fitted dose curve; in most records, active means well fitted inhibition curve with a large enough effect; inconclusive means small, poorly fitted or top-dose-only effect; inactive means no such curve, though single readings can be large or run the other way.

What follows are compounds tested against Histone-lysine N-methyltransferase EHMT2 (Homo sapiens) (UniProt Q96KQ7) (assay: qHTS Assay for Inhibitors of Histone Lysine Methyltransferase G9a). Conditions: G9a H3K9 monomethylation, AlphaScreen, 2 h; series mostly up to 59 µM.
In short: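 G9a (20 nM) was preincubated 15 min with compound, then reacted 2 h at room temperature with 500 nM biotin-H3K9 peptide and 20 µM SAM. Monomethyl-H3K9 detected by AlphaScreen using anti-H3K9me1 antibody.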
Further: nearly all actives have a fitted effect of over 75% in size.
Potency means the concentration at half of the fitted maximal effect.

Sequence of Histone-lysine N-methyltransferase EHMT2 (Homo sapiens) (Q96KQ7 913-1193 limits assumed): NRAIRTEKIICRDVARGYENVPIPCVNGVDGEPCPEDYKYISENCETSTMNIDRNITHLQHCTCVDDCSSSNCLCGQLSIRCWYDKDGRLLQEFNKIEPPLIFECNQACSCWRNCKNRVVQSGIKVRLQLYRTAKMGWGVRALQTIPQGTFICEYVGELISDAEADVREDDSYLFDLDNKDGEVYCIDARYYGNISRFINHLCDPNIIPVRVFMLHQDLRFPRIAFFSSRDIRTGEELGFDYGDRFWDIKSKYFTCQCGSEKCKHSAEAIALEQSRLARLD

| Compound | Potency | activity, negative = inhibition |
| --- | --- | --- |
| CCCOC(=O)c1ccc(N2C(=O)c3ccccc3C2=O)cc1 | inactive | – |
| COc1cccc(N2CC(C(=O)Nc3c(C)cccc3C)CC2=O)c1 (stereo unspecified) | inactive | – |
| CN=C1S/C(=C\c2ccc(Sc3ccc(Cl)cc3)o2)C(=O)N1C | inactive | – |
| Clc1cccc(-n2ncc3c(NCCc4ccccc4)ncnc32)c1 | inactive | – |
| COc1ccc(CN2CCCC(C(=O)N3CCCCC3)C2)cc1 (stereo unspecified) | 11.2 µM (active) | – |
| CS(=O)(=O)N1CCN=C1SCc1ccc(F)cc1 | inactive | – |
| Cc1ccc2c(c1)C1CN(C)CCC1N2S(=O)(=O)c1cccc(F)c1 (stereo unspecified) | inactive | – |
| COC(=O)c1ccc(COC(=O)CNC(=O)c2cccc(OC)c2)o1 | inactive | – |
| COC(=O)Cc1ccc(OC(=O)C2CCN(S(=O)(=O)c3ccc(OC)c(OC)c3)CC2)cc1 | – | 13.8% [at 12.7 µM] |
| COc1ccc(C(CNC(=O)c2ccc(NS(=O)(=O)c3ccc(F)c(C)c3)cc2)N(C)C)cc1 (stereo unspecified) | inactive | – |
| Cc1cccc(OCC(=O)NC2CC(C)(C)NC(C)(C)C2)c1 | inactive | – |
| N#Cc1c(-c2ccccc2)c(-c2ccccc2)n[nH]c1=O | inactive | – |
| Clc1ccc(N/N=C/c2cccs2)nn1 | 35.5 µM (active) | – |
| CCc1ccc(C2C(C#N)=C(N)N(N(C)C)C3=C2C(=O)CCC3)s1 (stereo unspecified) | inactive | – |
| Cc1ccc([N+](=O)[O-])c(OCCCNCC(C)O)c1 (stereo unspecified) | 12.6 µM (active) | – |
| O=C(Cn1nc([N+](=O)[O-])nc1Br)NC1CCCCC1 | inactive | – |
| CCN(C(=O)Cn1cnc2sc(C)c(S(=O)(=O)N3CCN(c4ncccn4)CC3)c2c1=O)c1ccccc1F | inactive | – |
| COc1ccc2c(CNCCc3ccccc3C)c(C(=O)O)n(Cc3ccccc3C)c2c1 | inactive | – |
| COc1ccc(C(C[N+](=O)[O-])n2nc(C)cc2C)cc1 (stereo unspecified) | 6.31 µM (active) | – |
| CN1/C(=C\C=C2\N=C(c3ccc(F)cc3)OC2=O)C(C)(C)c2ccccc21 | 4.47 µM (active) | – |
| CCOc1ccccc1NC(=O)Cn1c2ncccc2c(=O)n1-c1ccc(C)c(C)c1 | inactive | – |

| Compound | Potency | activity, negative = inhibition |
| --- | --- | --- |
| CC(=O)N1c2ccc(S(=O)(=O)N3CCCC(C(=O)Nc4cccc(F)c4)C3)cc2CC1C (stereo unspecified) | – | -7.59% [at 12.7 µM] |
| O=C(Nc1nc(-c2ccc(-c3ccccc3)cc2)cs1)c1cnccn1 | inactive | – |
| COc1ccc(C(=O)C2CCCN(Cc3ccc4nonc4c3)C2)c(C)c1 (stereo unspecified) | inactive | – |
| Cc1cc(/C=C2/SC(=O)N(CC(=O)N3CCCC3)C2=O)ccc1N1CCOCC1 | inactive | – |
| COc1cc(C(=S)N2CCOCC2)cc(OC)c1OC(=O)c1cc([N+](=O)[O-])cc([N+](=O)[O-])c1 | 31.6 µM (active) | – |
| COc1ccc(N2CCN(S(=O)(=O)c3cc4c5c(c3)C(C)C(=O)N5CCC4)CC2)cc1 (stereo unspecified) | 44.7 µM (active) | – |
| COc1ccc(Nc2oc(-c3ccccc3Cl)nc2C#N)cc1 | inactive | – |
| Cc1ccc(C2(C)NC(=O)N(CC(=O)Nc3ccccc3C(=O)N3CCCCC3)C2=O)cc1 (stereo unspecified) | inactive | – |
| O=C(N1CCOCC1)N1CCOCC1 | inactive | – |
| CCCOC(=O)Nc1sc2c(c1C(=O)OCC)CCC2 | – | 18% [at 102 µM] |
| Cc1ccc(C2CC2C(=O)NN)cc1 (stereo unspecified) | inactive | – |
| CCOC(=O)c1c(S(=O)(=O)N2CCC(C(=O)NCc3ccccc3OC)CC2)c(C)n(C)c1C | inactive | – |
| Cc1ccc(Nc2c(-c3ccc(C)cc3)nc3cnccn23)cc1 | inactive | – |
| CC(=O)Nc1ccc(NC(=O)C2CCCN(S(=O)(=O)c3ccc4c(c3)CCCC(=O)N4)C2)cc1 (stereo unspecified) | inactive | – |
| O=C(NC1CCCC1)C(c1ccco1)N(C(=O)c1ccco1)c1ccc(F)cc1 (stereo unspecified) | inactive | – |
| COCCNc1cc(-c2ccccc2)nc2cc(-c3cccc(F)c3)nn12 | inactive | – |
| CCn1cc2nc(SCc3cccc(F)c3)n(CCc3ccccc3)c(=O)c2n1 | inactive | – |
| COc1ccc(/C=N/OCc2ccccc2C#N)c(OC)c1 | inactive | – |
| COc1ccccc1CN1CCN(C(c2ccccc2)c2ccccc2)CC1 | 10 µM (active) | – |
| CC(OC(=O)CNS(=O)(=O)/C=C/c1ccccc1)C(=O)Nc1ccc(S(=O)(=O)N2CCCC2)cc1 (stereo unspecified) | 10 µM (active) | – |
| COc1ccc(NC(=O)c2c(C)oc3c2CCCC3)cc1 | inactive | – |

| Compound | Potency | activity, negative = inhibition |
| --- | --- | --- |
| Cc1ccc(OCC(=O)Nc2ccc(OCc3cc(=O)n4c(C)csc4n3)cc2)cc1C | inactive | – |
| CCN(CC)S(=O)(=O)c1ccc(N2CCOCC2)c(NC(=O)C2CSC3(C)CCC(=O)N23)c1 (stereo unspecified) | inactive | – |
| C/C(=N\NC(=O)Cc1ccccc1[N+](=O)[O-])c1cccnc1 | inactive | – |
| COc1cccc2sc(NNC(=O)c3nc4ccccc4s3)nc12 | 12.6 µM (active) | – |
| CCC(CC)c1nnc(NC(=O)c2nn(C)c(=O)c3ccccc23)s1 | – | 1.31% [at 102 µM] |
| N#Cc1ccccc1Cn1cnc2nc3c(cc2c1=O)CCCC3 | inactive | – |
| O=C(COC(=O)c1cccs1)NCc1cccs1 | inactive | – |
| COc1cccc(NC(=O)N2CCN(C(=O)c3nsc4ccccc34)CC2)c1 | inactive | – |
| Cc1cccc(OCCC(=O)Nc2cc(S(=O)(=O)N3CCCCC3)ccc2N2CCOCC2)c1 | inactive | – |
| COc1ccc(NS(=O)(=O)c2ccc3oc(SCC(N)=O)nc3c2)cc1 | inactive | – |
| Cn1cc(CCC(=O)NCc2ccc3c(c2)OCO3)c2ccccc21 | 25.1 µM (active) | – |
| CCCCOC(=O)/C(C#N)=C/c1ccc(-c2cccc(C(F)(F)F)c2)o1 | inactive | – |
| Cc1ccc(Nc2nnc(-c3ccc(C)c(S(=O)(=O)N4CCCCC4)c3)c3ccccc23)cc1 | inactive | – |
| Cc1ccc(OCCC(=O)OCC(=O)N2c3ccccc3NC(=O)C2(C)C)cc1 | inactive | – |
| CC(=O)c1c(C)n(S(=O)(=O)c2ccc(Cl)cc2)c2ccc(NS(=O)(=O)c3ccc(Cl)cc3)cc12 | inactive | – |
| O=C(CN1CCCSc2ccccc21)N1CCN(S(=O)(=O)c2cccc(F)c2)CC1 | – | 15.4% [at 12.7 µM] |
| COc1ccccc1CN1CCN(Cc2cc(OC)c(OC)cc2OC)CC1 | 8.91 µM (active) | – |
| Cc1ccc(-c2csc(NC(=O)Cn3[nH]c(=O)c4ccccc4c3=O)n2)cc1 | inactive | – |
| CCn1c(SCC(=O)Nc2cc(C)c(Cl)cc2OC)nnc1-c1ccco1 | inactive | – |
